Laboratory results: the supplement of paper PMC4466140

What follows are binders tested against AgAbp1 (assay: SPOT peptide array binding signal intensity (averaged, normalized) (arbitrary units (background-subtracted, floor 0; scale differs between SH3 domains)); higher = stronger binding of the SH3 domain to the peptide).
Outline: (§1)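 SH3 domains from four yeast species were expressed as GST fusions in E. coli BL21(DE3) and purified on glutathione Sepharose. Each was incubated at 10 μg/ml overnight at 4°C in TBS-based blocking buffer on cellulose membranes bearing synthetic 15-mer peptides, in which serines replaced cysteines. Bound protein was detected with anti-GST antibody, an HRP anti-mouse secondary and luminol, then imaged and quantified with Genespotter. The binding signal is the normalized, background-subtracted spot intensity averaged over replicates, in arbitrary units that are not the same from one domain to another.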
NFLRLLIGLPSQNEL was tested, and the “SPOT peptide array binding signal intensity” value was no more than 0.

Each binder was assayed against AgBbc1 in the same assay as above.
Outline: as §1
For NFLRLLIGLPSQNEL, the “SPOT peptide array binding signal intensity” value was 4.25.

What follows are binders tested against AgBem1-D1 in the same assay as above.
Outline: as §1
For NFLRLLIGLPSQNEL, the “SPOT peptide array binding signal intensity” value was 132.

These binders were tested against AgBzz1-D1 in the same assay as above.
Outline: as §1
With NFLRLLIGLPSQNEL the “SPOT peptide array binding signal intensity” value was 17.5.

What follows are binders tested against AgBzz1-D2 in the same assay as above.
Outline: as §1
With NFLRLLIGLPSQNEL the “SPOT peptide array binding signal intensity” value was 6.5.

The binders below were run against AgCyk3 in the same assay as above.
Outline: as §1
NFLRLLIGLPSQNEL was tested, and the “SPOT peptide array binding signal intensity” value was 3.5.

The binders below were run against AgFus1 in the same assay as above.
Outline: as §1
In the case of NFLRLLIGLPSQNEL, the “SPOT peptide array binding signal intensity” value is reported as 950.

What follows are binders tested against AgHof1 in the same assay as above.
Outline: as §1
NFLRLLIGLPSQNEL was tested, and the “SPOT peptide array binding signal intensity” value was 31.5.

These binders were tested against AgHse1 in the same assay as above.
Outline: as §1
With NFLRLLIGLPSQNEL the “SPOT peptide array binding signal intensity” value was 2760.

These binders were tested against AgLsb1 in the same assay as above.
Outline: as §1
In the case of NFLRLLIGLPSQNEL, the “SPOT peptide array binding signal intensity” value is reported as no more than 0.

Each binder was assayed against AgLsb4 in the same assay as above.
Outline: as §1
For NFLRLLIGLPSQNEL, the “SPOT peptide array binding signal intensity” value was 248.

Each binder was assayed against AgMyo5 in the same assay as above.
Outline: as §1
In the case of NFLRLLIGLPSQNEL, the “SPOT peptide array binding signal intensity” value is reported as 2.75.

What follows are binders tested against AgNbp2 in the same assay as above.
Outline: as §1
NFLRLLIGLPSQNEL was tested, and the “SPOT peptide array binding signal intensity” value was 39.

These binders were tested against AgRvs167 in the same assay as above.
Outline: as §1
In the case of NFLRLLIGLPSQNEL, the “SPOT peptide array binding signal intensity” value is reported as 2.

What follows are binders tested against AgSho1 in the same assay as above.
Outline: as §1
For NFLRLLIGLPSQNEL, the “SPOT peptide array binding signal intensity” value was 263.

What follows are binders tested against AgSla1-D1-D2 in the same assay as above.
Outline: as §1
With NFLRLLIGLPSQNEL the “SPOT peptide array binding signal intensity” value was 50.

Each binder was assayed against AgSla1-D3 in the same assay as above.
Outline: as §1
With NFLRLLIGLPSQNEL the “SPOT peptide array binding signal intensity” value was 4.5.

These binders were tested against CaAbp1-D1 in the same assay as above.
Outline: as §1
NFLRLLIGLPSQNEL was tested, and the “SPOT peptide array binding signal intensity” value was no more than 0.

The binders below were run against CaAbp1-D2 in the same assay as above.
Outline: as §1
For NFLRLLIGLPSQNEL, the “SPOT peptide array binding signal intensity” value was no more than 0.

Each binder was assayed against CaBbc1 in the same assay as above.
Outline: as §1
In the case of NFLRLLIGLPSQNEL, the “SPOT peptide array binding signal intensity” value is reported as no more than 0.

The binders below were run against CaBem1-D1 in the same assay as above.
Outline: as §1
NFLRLLIGLPSQNEL was tested, and the “SPOT peptide array binding signal intensity” value was no more than 0.

These binders were tested against CaBzz1-D1 in the same assay as above.
Outline: as §1
In the case of NFLRLLIGLPSQNEL, the “SPOT peptide array binding signal intensity” value is reported as 39.

The binders below were run against CaBzz1-D2 in the same assay as above.
Outline: as §1
In the case of NFLRLLIGLPSQNEL, the “SPOT peptide array binding signal intensity” value is reported as 37.

The binders below were run against CaCyk3 in the same assay as above.
Outline: as §1
For NFLRLLIGLPSQNEL, the “SPOT peptide array binding signal intensity” value was 4.

What follows are binders tested against CaFus1 in the same assay as above.
Outline: as §1
With NFLRLLIGLPSQNEL the “SPOT peptide array binding signal intensity” value was 2560.

The binders below were run against CaHof1 in the same assay as above.
Outline: as §1
In the case of NFLRLLIGLPSQNEL, the “SPOT peptide array binding signal intensity” value is reported as 1.5.

The binders below were run against CaHse1 in the same assay as above.
Outline: as §1
For NFLRLLIGLPSQNEL, the “SPOT peptide array binding signal intensity” value was 156.

Each binder was assayed against CaLsb1 in the same assay as above.
Outline: as §1
NFLRLLIGLPSQNEL was tested, and the “SPOT peptide array binding signal intensity” value was 2.5.

What follows are binders tested against CaLsb4 in the same assay as above.
Outline: as §1
NFLRLLIGLPSQNEL was tested, and the “SPOT peptide array binding signal intensity” value was 3.

Each binder was assayed against CaMyo5 in the same assay as above.
Outline: as §1
In the case of NFLRLLIGLPSQNEL, the “SPOT peptide array binding signal intensity” value is reported as 8.25.

The binders below were run against CaNbp2 in the same assay as above.
Outline: as §1
NFLRLLIGLPSQNEL was tested, and the “SPOT peptide array binding signal intensity” value was 259.

The binders below were run against CaRvs167 in the same assay as above.
Outline: as §1
NFLRLLIGLPSQNEL was tested, and the “SPOT peptide array binding signal intensity” value was 72.

These binders were tested against CaRvs167-3 in the same assay as above.
Outline: as §1
For NFLRLLIGLPSQNEL, the “SPOT peptide array binding signal intensity” value was 143.

These binders were tested against CaSho1 in the same assay as above.
Outline: as §1
With NFLRLLIGLPSQNEL the “SPOT peptide array binding signal intensity” value was 731.

These binders were tested against CaSla1-D1-D2 in the same assay as above.
Outline: as §1
With NFLRLLIGLPSQNEL the “SPOT peptide array binding signal intensity” value was no more than 0.

The binders below were run against CaSla1-D3 in the same assay as above.
Outline: as §1
For NFLRLLIGLPSQNEL, the “SPOT peptide array binding signal intensity” value was 41.2.

What follows are binders tested against ScAbp1 in the same assay as above.
Outline: as §1
NFLRLLIGLPSQNEL was tested, and the “SPOT peptide array binding signal intensity” value was no more than 0.

What follows are binders tested against ScBbc1 in the same assay as above.
Outline: as §1
NFLRLLIGLPSQNEL was tested, and the “SPOT peptide array binding signal intensity” value was 0.5.

What follows are binders tested against ScBem1-D1 in the same assay as above.
Outline: as §1
For NFLRLLIGLPSQNEL, the “SPOT peptide array binding signal intensity” value was 18.

Each binder was assayed against ScBzz1-D1 in the same assay as above.
Outline: as §1
With NFLRLLIGLPSQNEL the “SPOT peptide array binding signal intensity” value was 19.

The binders below were run against ScBzz1-D2 in the same assay as above.
Outline: as §1
For NFLRLLIGLPSQNEL, the “SPOT peptide array binding signal intensity” value was 21.

The binders below were run against ScCyk3 in the same assay as above.
Outline: as §1
For NFLRLLIGLPSQNEL, the “SPOT peptide array binding signal intensity” value was 101.

Each binder was assayed against ScFus1 in the same assay as above.
Outline: as §1
With NFLRLLIGLPSQNEL the “SPOT peptide array binding signal intensity” value was 1020.

The binders below were run against ScHof1 in the same assay as above.
Outline: as §1
NFLRLLIGLPSQNEL was tested, and the “SPOT peptide array binding signal intensity” value was 1.5.

What follows are binders tested against ScHse1 in the same assay as above.
Outline: as §1
In the case of NFLRLLIGLPSQNEL, the “SPOT peptide array binding signal intensity” value is reported as 2880.

The binders below were run against ScLsb1 in the same assay as above.
Outline: as §1
In the case of NFLRLLIGLPSQNEL, the “SPOT peptide array binding signal intensity” value is reported as 0.75.

The binders below were run against ScLsb2 in the same assay as above.
Outline: as §1
For NFLRLLIGLPSQNEL, the “SPOT peptide array binding signal intensity” value was no more than 0.

Each binder was assayed against ScLsb3 in the same assay as above.
Outline: as §1
NFLRLLIGLPSQNEL was tested, and the “SPOT peptide array binding signal intensity” value was 276.

What follows are binders tested against ScLsb4 in the same assay as above.
Outline: as §1
In the case of NFLRLLIGLPSQNEL, the “SPOT peptide array binding signal intensity” value is reported as no more than 0.

Each binder was assayed against ScMyo3 in the same assay as above.
Outline: as §1
For NFLRLLIGLPSQNEL, the “SPOT peptide array binding signal intensity” value was 4.

The binders below were run against ScMyo5 in the same assay as above.
Outline: as §1
For NFLRLLIGLPSQNEL, the “SPOT peptide array binding signal intensity” value was no more than 0.

What follows are binders tested against ScNbp2 in the same assay as above.
Outline: as §1
For NFLRLLIGLPSQNEL, the “SPOT peptide array binding signal intensity” value was 53.

The binders below were run against ScPex13 in the same assay as above.
Outline: as §1
NFLRLLIGLPSQNEL was tested, and the “SPOT peptide array binding signal intensity” value was no more than 0.

These binders were tested against ScRvs167 in the same assay as above.
Outline: as §1
NFLRLLIGLPSQNEL was tested, and the “SPOT peptide array binding signal intensity” value was 11.7.

What follows are binders tested against ScSho1 in the same assay as above.
Outline: as §1
In the case of NFLRLLIGLPSQNEL, the “SPOT peptide array binding signal intensity” value is reported as 1160.

The binders below were run against ScSla1-D1-D2 in the same assay as above.
Outline: as §1
In the case of NFLRLLIGLPSQNEL, the “SPOT peptide array binding signal intensity” value is reported as no more than 0.

These binders were tested against ScSla1-D3 in the same assay as above.
Outline: as §1
In the case of NFLRLLIGLPSQNEL, the “SPOT peptide array binding signal intensity” value is reported as 8.5.

What follows are binders tested against SpAbp1-D1 in the same assay as above.
Outline: as §1
With NFLRLLIGLPSQNEL the “SPOT peptide array binding signal intensity” value was 1.

What follows are binders tested against SpBbc1 in the same assay as above.
Outline: as §1
NFLRLLIGLPSQNEL was tested, and the “SPOT peptide array binding signal intensity” value was 3.75.

Each binder was assayed against SpBzz1-D1 in the same assay as above.
Outline: as §1
With NFLRLLIGLPSQNEL the “SPOT peptide array binding signal intensity” value was 22.
